Source: the supplement of paper PMC10849652
The full data set covers some 7,900 targets. This sample favours those with a hit. About 0.6% of all pairs of compound and target were hits.

Legend:
Test in all cases: log2 fold change, soluble protein after heating vs DMSO (PISA); higher = thermal stabilisation; K562 cells, 10 uM, 30 min; active = over 0.2 and 3.5 SD of the protein, either way, in both replicates (recomputed)
erlotinib = compound: C#Cc1cccc(Nc2ncnc3cc(OCCOC)c(OCCOC)cc23)c1 [erlotinib]
How it was run: (§1)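 K562 cells at 2×10^6 cells/mL were treated with 10 μM compound for 30 min. Aliquots were heated for 3 min across 48°C-58°C, pooled, and extracted in PBS with 0.5% NP-40 at 4°C; soluble protein was the supernatant after 21,000xg for 90 min. Soluble protein was quantified by TMTpro 16plex LC-MS/MS with channel sums equalised, and reported as log2 fold change in thermal stability against DMSO controls, with values from duplicates.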

[1] = compound: C/C(=N\NC(=O)C1=CC(=CC=C1)S(=O)(=O)N2CCOCC2)/C3=C(C=CC(=C3)Cl)O
How it was run: as §1

[2] = compound: C1=CC(=C(C=C1Cl)C2=NC3=NC=CN=C3C(=N2)NC4=CC=NC=C4)F
How it was run: as §1

[3] = compound: C1=CC(=CC=C1C2=NC3=C(N2)C=C(C=C3)C(=O)N)OC4=CC=C(C=C4)Cl
How it was run: as §1

[4] = compound: C1=CC2=C(C=CC(=C2)/C=C\3/C(=O)NC(=NCC4=CC=CS4)S3)N=C1
How it was run: as §1

[5] = compound: C1=CC2=NC=CN=C2C=C1/C=C/3\C(=O)NC(=O)S3
How it was run: as §1

[6] = compound: C1=CC=C(C=C1)C2=NC(=C(N2)C3=CC=NC=C3)C4=CC(=C(C=C4)Cl)O
How it was run: as §1

[7] = compound: C1=CC=C2C(=C1)C3=NNC4=CC=CC(=C43)C2=O
How it was run: as §1

[8] = compound: C1CCN(C1)C(=O)NC2=CC=CC(=C2)NC3=NC=C(C(=N3)NCCC4=CN=CN4)Br
How it was run: as §1

[9] = compound: C1CN(CCC1(CC2=CC=C(C=C2)Cl)N)C3=NC=NC4=C3C=CN4
How it was run: as §1

Measured: log2 fold change

ADH5 (UniProt P11766)
UniProt P11766, sequence (P11766 whole entry, looked up): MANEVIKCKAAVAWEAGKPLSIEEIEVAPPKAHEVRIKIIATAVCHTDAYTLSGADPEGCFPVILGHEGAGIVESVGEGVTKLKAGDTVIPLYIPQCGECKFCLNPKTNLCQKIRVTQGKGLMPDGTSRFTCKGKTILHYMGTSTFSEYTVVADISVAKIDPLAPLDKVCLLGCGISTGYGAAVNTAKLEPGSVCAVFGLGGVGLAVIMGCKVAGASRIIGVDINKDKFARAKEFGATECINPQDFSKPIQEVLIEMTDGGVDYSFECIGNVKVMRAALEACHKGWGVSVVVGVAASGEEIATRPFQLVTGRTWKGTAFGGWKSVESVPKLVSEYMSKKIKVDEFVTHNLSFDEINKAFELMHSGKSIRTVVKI
inactive: erlotinib -0.012 | [1] 0.034 | [2] 0.05 | [3] -0.016 | [4] 0.001 | [5] 0.007 | [6] -0.039 | [7] 0.002 | [8] 0.004 | [9] 0.037

ASH2L (UniProt Q9UBL3)
UniProt Q9UBL3, sequence (Q9UBL3 whole entry, looked up): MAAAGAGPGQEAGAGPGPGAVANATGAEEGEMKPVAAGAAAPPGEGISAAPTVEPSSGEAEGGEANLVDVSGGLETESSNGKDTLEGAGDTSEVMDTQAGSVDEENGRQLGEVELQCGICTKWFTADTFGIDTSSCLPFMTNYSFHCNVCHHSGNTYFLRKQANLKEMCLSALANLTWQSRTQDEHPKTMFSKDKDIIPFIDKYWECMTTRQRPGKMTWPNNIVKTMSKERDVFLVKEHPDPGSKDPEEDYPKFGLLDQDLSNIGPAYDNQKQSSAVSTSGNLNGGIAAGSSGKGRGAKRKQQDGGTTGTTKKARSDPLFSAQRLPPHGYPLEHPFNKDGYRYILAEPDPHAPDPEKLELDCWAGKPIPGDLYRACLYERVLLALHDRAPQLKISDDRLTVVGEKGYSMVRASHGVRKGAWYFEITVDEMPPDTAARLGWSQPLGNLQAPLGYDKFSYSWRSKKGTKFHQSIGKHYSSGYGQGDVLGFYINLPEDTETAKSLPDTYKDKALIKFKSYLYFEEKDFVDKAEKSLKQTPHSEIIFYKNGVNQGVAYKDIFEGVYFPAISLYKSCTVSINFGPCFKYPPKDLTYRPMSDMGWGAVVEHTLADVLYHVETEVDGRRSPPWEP
inactive: erlotinib -0.021 | [1] 0.025 | [2] 0.019 | [3] -0.062 | [4] -0.012 | [5] 0.022 | [6] 0.001 | [7] -0.029 | [8] -0.004 | [9] 0.052

ALDH1B1 (UniProt P30837)
UniProt P30837, sequence (P30837 whole entry, looked up): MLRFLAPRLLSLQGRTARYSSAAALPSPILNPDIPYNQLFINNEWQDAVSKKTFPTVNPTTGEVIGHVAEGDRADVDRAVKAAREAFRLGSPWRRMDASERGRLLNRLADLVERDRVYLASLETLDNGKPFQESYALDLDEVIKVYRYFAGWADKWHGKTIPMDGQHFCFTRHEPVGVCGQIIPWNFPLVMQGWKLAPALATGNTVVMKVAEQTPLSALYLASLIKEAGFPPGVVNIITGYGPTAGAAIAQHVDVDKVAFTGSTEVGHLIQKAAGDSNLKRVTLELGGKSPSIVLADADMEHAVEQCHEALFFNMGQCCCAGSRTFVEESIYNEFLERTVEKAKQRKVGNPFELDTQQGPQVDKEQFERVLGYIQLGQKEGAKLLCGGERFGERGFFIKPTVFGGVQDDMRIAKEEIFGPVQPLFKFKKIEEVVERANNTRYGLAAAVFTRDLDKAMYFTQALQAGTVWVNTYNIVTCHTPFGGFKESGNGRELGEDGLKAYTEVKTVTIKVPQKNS
inactive: erlotinib 0 | [1] 0.073 | [2] 0.066 | [3] 0.081 | [4] 0.062 | [5] -0.009 | [6] 0.044 | [7] 0.065 | [8] -0.028 | [9] 0.043

AIFM2 (UniProt Q9BRQ8)
UniProt Q9BRQ8, sequence (Q9BRQ8 whole entry, looked up): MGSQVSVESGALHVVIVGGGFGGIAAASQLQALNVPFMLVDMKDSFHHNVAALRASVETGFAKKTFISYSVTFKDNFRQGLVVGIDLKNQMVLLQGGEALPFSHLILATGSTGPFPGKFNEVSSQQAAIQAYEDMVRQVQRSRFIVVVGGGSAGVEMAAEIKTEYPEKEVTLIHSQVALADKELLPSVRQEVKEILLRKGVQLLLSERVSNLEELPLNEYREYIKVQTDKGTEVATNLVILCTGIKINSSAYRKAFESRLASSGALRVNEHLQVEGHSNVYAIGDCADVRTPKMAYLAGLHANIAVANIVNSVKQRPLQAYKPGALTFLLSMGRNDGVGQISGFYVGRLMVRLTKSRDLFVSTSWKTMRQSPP
inactive: erlotinib -0.038 | [1] 0.045 | [2] -0.001 | [3] 0.064 | [4] -0.025 | [5] -0.032 | [6] 0.041 | [7] 0.172 | [8] -0.045 | [9] 0.064

ADK (UniProt P55263)
UniProt P55263, sequence (P55263 whole entry, looked up): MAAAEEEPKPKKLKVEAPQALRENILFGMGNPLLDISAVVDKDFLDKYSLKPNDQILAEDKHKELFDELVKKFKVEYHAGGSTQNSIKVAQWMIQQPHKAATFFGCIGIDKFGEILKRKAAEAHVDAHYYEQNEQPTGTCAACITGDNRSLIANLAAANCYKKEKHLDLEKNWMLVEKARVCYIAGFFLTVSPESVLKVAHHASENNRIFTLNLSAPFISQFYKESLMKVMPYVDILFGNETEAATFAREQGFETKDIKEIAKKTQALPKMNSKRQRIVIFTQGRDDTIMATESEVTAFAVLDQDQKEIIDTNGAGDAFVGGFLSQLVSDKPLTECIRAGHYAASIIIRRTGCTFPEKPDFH
inactive: erlotinib 0.293 | [1] -0.034 | [2] 0.06 | [3] -0.062 | [4] 0.079 | [5] 0.005 | [6] 0.035 | [7] 0.042 | [8] -0.032 | [9] 0.085

B4GALT1 (UniProt P15291)
inactive: erlotinib -0.095 | [1] 0.07 | [2] -0.018 | [3] 0.047 | [4] -0.033 | [5] 0.07 | [6] -0.035 | [7] 0.024 | [8] -0.078 | [9] 0.017

BID isoform 2 (UniProt P55957)
UniProt P55957, sequence (P55957 whole entry, looked up): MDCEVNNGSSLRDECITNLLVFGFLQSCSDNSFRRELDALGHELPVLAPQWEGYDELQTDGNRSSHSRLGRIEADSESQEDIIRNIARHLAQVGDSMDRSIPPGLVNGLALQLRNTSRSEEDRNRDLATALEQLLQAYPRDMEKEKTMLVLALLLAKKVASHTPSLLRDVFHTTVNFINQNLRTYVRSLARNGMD
inactive: erlotinib 0.026 | [1] 0.006 | [2] 0.014 | [3] 0.052 | [4] -0.04 | [5] 0.012 | [6] -0.03 | [7] 0.028 | [8] -0.05 | [9] 0.034

ALKBH5 (UniProt Q6P6C2)
UniProt Q6P6C2, sequence (Q6P6C2 whole entry, looked up): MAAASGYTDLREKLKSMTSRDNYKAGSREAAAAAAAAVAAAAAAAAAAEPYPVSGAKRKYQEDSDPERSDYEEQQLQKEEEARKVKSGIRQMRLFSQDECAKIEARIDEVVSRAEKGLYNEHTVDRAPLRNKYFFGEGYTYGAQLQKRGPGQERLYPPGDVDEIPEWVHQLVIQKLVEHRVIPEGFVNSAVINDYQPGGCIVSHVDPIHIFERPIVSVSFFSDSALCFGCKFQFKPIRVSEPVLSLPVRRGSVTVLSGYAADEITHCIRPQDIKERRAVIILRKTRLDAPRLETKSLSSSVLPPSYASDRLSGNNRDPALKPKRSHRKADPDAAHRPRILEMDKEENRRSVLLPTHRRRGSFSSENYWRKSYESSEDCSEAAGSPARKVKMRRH
active: [1] -0.637
inactive: erlotinib 0.176 | [2] -0.126 | [3] 0.139 | [4] 0.056 | [5] -0.067 | [6] 0.015 | [7] -0.032 | [8] -0.087 | [9] 0.113

AAMP (UniProt Q13685)
inactive: erlotinib 0.025 | [1] -0.032 | [2] 0.006 | [3] -0.003 | [4] 0.042 | [5] 0.074 | [6] -0.007 | [7] 0.003 | [8] -0.006 | [9] 0.085

ANKZF1 (UniProt Q9H8Y5)
UniProt Q9H8Y5, sequence (Q9H8Y5 whole entry, looked up): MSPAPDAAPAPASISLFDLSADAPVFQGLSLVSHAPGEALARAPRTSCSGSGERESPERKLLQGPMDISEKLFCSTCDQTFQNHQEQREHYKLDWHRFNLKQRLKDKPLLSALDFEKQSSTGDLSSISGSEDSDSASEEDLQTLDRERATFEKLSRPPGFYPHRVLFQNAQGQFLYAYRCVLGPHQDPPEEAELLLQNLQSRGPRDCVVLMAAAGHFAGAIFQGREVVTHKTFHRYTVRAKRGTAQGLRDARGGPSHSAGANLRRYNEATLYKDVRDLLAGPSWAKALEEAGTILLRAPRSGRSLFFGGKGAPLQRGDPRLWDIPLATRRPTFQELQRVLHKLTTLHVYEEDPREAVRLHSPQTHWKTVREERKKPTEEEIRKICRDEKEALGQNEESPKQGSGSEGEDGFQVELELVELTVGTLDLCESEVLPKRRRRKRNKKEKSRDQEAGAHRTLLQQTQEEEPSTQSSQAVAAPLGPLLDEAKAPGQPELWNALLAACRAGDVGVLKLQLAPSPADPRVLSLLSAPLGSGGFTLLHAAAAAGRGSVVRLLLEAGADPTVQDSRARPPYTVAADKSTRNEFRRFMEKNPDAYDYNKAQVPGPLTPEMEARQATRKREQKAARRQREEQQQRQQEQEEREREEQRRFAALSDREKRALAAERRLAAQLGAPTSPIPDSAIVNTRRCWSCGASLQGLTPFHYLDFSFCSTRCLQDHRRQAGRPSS
inactive: erlotinib 0.142 | [1] 0.032 | [2] -0.141 | [3] 0 | [4] 0.015 | [5] -0.108 | [6] -0.035 | [7] -0.039 | [8] 0.057 | [9] -0.022

ACBD6 (UniProt Q9BR61)
UniProt Q9BR61, sequence (Q9BR61 whole entry, looked up): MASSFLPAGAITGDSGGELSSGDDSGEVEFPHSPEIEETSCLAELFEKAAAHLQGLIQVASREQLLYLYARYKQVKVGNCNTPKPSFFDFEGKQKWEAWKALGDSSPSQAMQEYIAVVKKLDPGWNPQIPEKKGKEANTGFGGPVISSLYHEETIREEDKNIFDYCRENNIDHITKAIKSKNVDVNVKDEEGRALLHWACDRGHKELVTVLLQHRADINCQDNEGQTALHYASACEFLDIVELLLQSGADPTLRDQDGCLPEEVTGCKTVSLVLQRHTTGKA
inactive: erlotinib 0.056 | [1] -0.031 | [2] 0.134 | [3] 0.108 | [4] 0.007 | [5] 0.011 | [6] -0.078 | [7] 0.073 | [8] -0.186 | [9] -0.216

BZW1 isoform 3 (UniProt Q7L1Q6)
inactive: erlotinib 0.049 | [1] 0.176 | [2] -0.001 | [3] -0.088 | [4] 0.054 | [5] 0.019 | [6] 0.042 | [7] 0.039 | [8] -0.059 | [9] -0.101

BRK1 isoform 2 (UniProt Q8WUW1)
UniProt Q8WUW1, sequence (Q8WUW1 whole entry, looked up): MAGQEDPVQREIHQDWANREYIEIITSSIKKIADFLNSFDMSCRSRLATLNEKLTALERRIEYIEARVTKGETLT
inactive: erlotinib -0.115 | [1] 0.003 | [2] 0.279 | [3] 0.04 | [4] 0.027 | [5] 0.072 | [6] 0.051 | [7] -0.02 | [8] -0.08 | [9] -0.037

ABHD11 (UniProt Q8NFV4)
UniProt Q8NFV4, sequence (Q8NFV4 whole entry, looked up): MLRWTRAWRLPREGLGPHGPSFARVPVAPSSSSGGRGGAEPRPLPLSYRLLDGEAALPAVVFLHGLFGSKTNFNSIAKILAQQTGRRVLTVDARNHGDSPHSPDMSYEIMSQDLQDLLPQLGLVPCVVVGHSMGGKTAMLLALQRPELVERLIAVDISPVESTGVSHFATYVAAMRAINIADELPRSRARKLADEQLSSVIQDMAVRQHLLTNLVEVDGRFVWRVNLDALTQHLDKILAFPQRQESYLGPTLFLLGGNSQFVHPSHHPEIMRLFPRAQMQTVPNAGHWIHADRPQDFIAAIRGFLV
inactive: erlotinib 0.03 | [1] -0.041 | [2] 0.078 | [3] -0.033 | [4] 0.113 | [5] -0.067 | [6] 0.045 | [7] 0.043 | [8] -0.079 | [9] 0.01

ARHGAP1 (UniProt Q07960)
UniProt Q07960, sequence (Q07960 whole entry, looked up): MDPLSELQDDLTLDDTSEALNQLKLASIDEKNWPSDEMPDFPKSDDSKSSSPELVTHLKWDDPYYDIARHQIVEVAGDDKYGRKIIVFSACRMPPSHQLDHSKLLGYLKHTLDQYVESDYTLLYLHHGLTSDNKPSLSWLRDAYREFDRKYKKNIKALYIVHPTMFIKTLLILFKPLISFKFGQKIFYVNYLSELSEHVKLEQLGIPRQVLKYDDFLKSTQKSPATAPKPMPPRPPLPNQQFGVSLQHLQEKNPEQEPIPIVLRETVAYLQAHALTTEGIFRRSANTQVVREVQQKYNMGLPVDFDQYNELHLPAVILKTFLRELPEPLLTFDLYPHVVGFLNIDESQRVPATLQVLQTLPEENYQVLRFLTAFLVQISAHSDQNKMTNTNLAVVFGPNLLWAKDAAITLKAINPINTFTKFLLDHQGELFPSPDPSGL
inactive: erlotinib -0.039 | [1] 0.014 | [2] 0.025 | [3] 0.021 | [4] 0.038 | [5] 0.021 | [6] 0.021 | [7] -0.011 | [8] 0.002 | [9] 0.019

ARFGEF1 (UniProt Q9Y6D6)
inactive: erlotinib 0.016 | [1] 0.025 | [2] 0.03 | [3] -0.03 | [4] 0.016 | [5] 0.015 | [6] 0.101 | [7] 0.051 | [8] -0.013 | [9] 0.043
